Bioassay records (PubChem)
The list is not random: actives were taken first. Their share in the collection is about 7.4%.
ELG1 genotox: genotoxicity induction in ELG1-luciferase HEK293T cells; Potency, µM (top dose mostly 46 µM), for the others: top-dose activity change, positive = activation, usual class: activators; 1.3% of 330,000 active; AID 504466; HEK293T ELG1-luciferase reporter, luminescence, 16 h; also: % of control where 0% means no effect; nearly all actives have a fitted effect of over 60% in size
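Genotoxic stress is detected as increased luminescence from luciferase-tagged ELG1 in HEK293T cells, measured with ONE-Glo after a 16 hr treatment at 37 °C.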
NPC1 prom act: activators of NPC1 promoter | Potency, µM (top dose mostly 9.22 µM), without a hit: top-dose activation, actives largely listed as activators | Huh7 NPC1 promoter luciferase reporter, 24 h | 2.4% of 320,000 active | AID 485313; also: % of control where 0% means no effect; nearly all actives have a fitted effect of over 60% in size
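Luminescence read-out of NPC1 promoter-driven luciferase in stably transfected Huh7 cells; compounds delivered in DMSO and left 24 h at 37C, 5% CO2, qHTS titration format.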
SMN2 splice up: increases expression of the SMN2 splice variant. Potency, µM (titrated, usually from 46.1 µM), for the others: at the top dose activity change, positive = activation, most hits filed as activators. HEK293 SMN2-luciferase splicing reporter, luminescence, 30-36 h. 2.8% of 210,000 active; also: % of control where 0% means no effect; nearly all actives have a fitted effect of over 55% in size
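HEK293 cells carry an SMN2 minigene-luciferase reporter in which exon 7 inclusion puts luciferase in frame. Cells were seeded at 2000 cells/well, attached for 10-12 hours, then exposed to compounds for 30-36 hours at 37C before ONE-Glo luminescence.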
Rab9 promoter act: Rab9 promoter activation; Huh7 Rab9 promoter-luciferase reporter, luminescence, 24 h; Potency, µM (top dose mostly 9.22 µM), inactives show at the top dose activation, negative = inhibition, hits mostly activators; 2.8% of 320,000 active; also: % of control where 0% means no effect; nearly all actives have a fitted effect of over 60% in size
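Luminescence from Amplite-detected luciferase (10 minutes, ambient) reports Rab9 promoter activation. Before that, stable Rab9-luciferase Huh7 cells (1500/well, reduced-serum OP-MEM I plus 10% FBS) were exposed to compound for 24 hours at 37C.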
FLuc modulator: counter-screen for miR-21 project: firefly luciferase inhibitors or activators. P08659. purified FLuc, Km substrates, luminescence inhibition. Potency, µM (doses to about 57.5 µM), without a hit: top-dose activity change, negative = inhibition, actives largely listed as inhibitors. 6.9% of 360,000 active. AID 588342;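 also: plate controls were vehicle for no effect and reference inhibitor for full effect; nearly all actives have a fitted effect of over 55% in size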
Target sequence (P08659 whole entry, looked up): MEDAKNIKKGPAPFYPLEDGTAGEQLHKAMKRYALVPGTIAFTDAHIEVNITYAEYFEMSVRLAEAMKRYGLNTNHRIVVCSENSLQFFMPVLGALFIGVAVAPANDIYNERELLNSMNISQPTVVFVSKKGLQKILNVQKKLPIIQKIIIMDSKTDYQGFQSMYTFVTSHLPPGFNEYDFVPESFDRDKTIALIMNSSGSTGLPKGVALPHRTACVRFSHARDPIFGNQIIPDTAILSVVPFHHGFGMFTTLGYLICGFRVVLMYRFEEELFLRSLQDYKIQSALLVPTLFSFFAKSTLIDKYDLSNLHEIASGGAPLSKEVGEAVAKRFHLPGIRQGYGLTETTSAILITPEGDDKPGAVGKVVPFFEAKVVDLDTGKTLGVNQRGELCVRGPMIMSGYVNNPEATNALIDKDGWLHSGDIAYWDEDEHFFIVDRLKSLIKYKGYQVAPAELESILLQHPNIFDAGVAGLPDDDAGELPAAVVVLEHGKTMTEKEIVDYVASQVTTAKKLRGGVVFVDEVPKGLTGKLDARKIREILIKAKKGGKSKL
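Purified P. pyralis luciferase, 10 nM final, with Km-level 10 uM D-luciferin and 10 uM ATP in 50 mM Tris acetate pH 7.5, 10 mM Mg acetate, 0.01% Tween-20, 0.05% BSA; 6-point qHTS titration about 60 µM downward; luminescence read.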
Numbers without * were called inactive; ? = inconclusive; . = not tested or not shown; [ ] = remark or other dose. Calls follow the shape of the dose curve; as a rule, active = well fitted curve in the direction sought with a large enough effect; inconclusive = small, poorly fitted or top-dose-only effect, or another doubt; inactive = no such curve, though single readings can be large; an effect the other way counts as inactive or inconclusive. Potency is read from the fitted curve at half-maximal effect.

SMILES	ELG1 genotox	NPC1 prom act	SMN2 splice up	Rab9 promoter act	FLuc modulator
COc1cc(NC(=O)c2ccc3c(c2)OCO3)ccc1NC(=O)C(C)C	9%	18%	-19%	4%	15µM*
CCOC(=O)c1sc(NC(=O)c2ccc3nc[nH]c3c2)nc1C	?	-7%	.	2%	5.4µM*
CCOc1ccccc1NC(=O)COC(=O)c1cn(CC)c2nc(C)ccc2c1=O	.	.	8%	.	-12%
CCOc1ccc(NC(=O)Cn2ncc3c2-c2cc(C)ccc2OC3)cc1	.	.	-2%	.	5%
CO[C@@H]1/C=C\O[C@]2(C)Oc3c(C)c(O)c4c(O)c(c(CN5CCN(C)CC5)c(O)c4c3C2=O)NC(=O)/C(C)=C\C=C[C@@H](C)[C@@H](O)[C@H](C)[C@@H](O)C(C)[C@H](OC(C)=O)[C@@H]1C (stereo partly specified)	.	.	-11%[9.22 µM]	.	.
COc1ccccc1OCC(=O)NCCC1=CCCCC1	0%	-2%	12%	-5%	2%
Cc1ccc(OCC(=O)N/N=C\c2cccn2C)c([N+](=O)[O-])c1	10%	5%	.	15%	11µM*
N#C/C(=C\c1ccc(-c2ccc(C(=O)O)cc2)o1)C(=O)Nc1ccc(F)cc1	2%	?	.	?	2.4µM*
Cc1cn2c(=O)cc(COC(=O)c3ccc(NC(=O)C(C)Oc4ccccc4)cc3)nc2s1 (stereo unspecified)	.	.	.	.	5%
CCOc1ccc(NC(=O)Nc2cnccn2)cc1	7%	12%	?	?	?
O=C(CSc1nc2ccccc2o1)c1ccc2c(c1)OCCO2	?	28%	-1%	?	8.5µM*
COc1cc(C(=O)NC2=NCCS2)cc(OC)c1OC	-1%	2%	?	3%	0%
CC(C)Sc1nc2ccc(Br)cc2[nH]1	?	23%	.	?	17µM*
CC1CCCN(CCCOc2ccc(Cl)cc2Br)C1 (stereo unspecified)	0%	-4%	-33%	-5%	?
COc1cc(/C=C2\SC(=S)N(NC(=O)c3ccc(O)cc3)C2=O)ccc1O	10%	3%	.	3%	3µM*
O=C(OCC(=O)c1ccc(Cl)s1)c1cnccn1	2%	-5%	.	8%	19µM*
CN(C)c1ccc(CNC(=O)c2cnc3sc(N4CCCCCC4)nn3c2=O)cc1	.	.	.	.	-5%
O=c1c2cn[nH]c2[nH]c(=S)n1-c1ccccc1F	6.5µM*	2.8µM*	14µM*	?	1.2µM*
Cc1nn(C(=O)c2ccccc2F)c(C)c1S(=O)(=O)N1CCOCC1	.	.	.	.	-15%
O=C(Nc1ccc(SC(F)F)cc1)c1ccc(F)cc1	?	2.2µM*	11µM*	1.3µM*	8.5µM*
Cc1ccc(C(=O)COC(=O)c2n[nH]c(=O)c3ccccc23)cc1	0%	-3%	5%	2%	6µM*
CCc1ccc(N2CCn3c2nc2c3c(=O)n(Cc3c(F)cccc3Cl)c(=O)n2C)cc1	.	.	.	.	-1%
O=C(NCc1ccco1)c1cc(-c2ccc3c(c2)OCO3)on1	?	2.5µM*	?	4µM*	?
CCOC(=O)c1cnc2c(C)c(C)ccc2c1Nc1ccc(S(=O)(=O)Nc2ncccn2)cc1	5%	2%	?	9%	19µM*
O=Cc1cn(-c2ccccc2)nc1-c1cc2ccccc2oc1=O	5%	12%	-18%	13%	-1%
SMILES	ELG1 genotox	NPC1 prom act	SMN2 splice up	Rab9 promoter act	FLuc modulator
COc1cccc(-c2nc(-c3ccc(Br)o3)no2)c1	?	0.89µM*	.	0.56µM*	0.67µM*
O=C(/C=C/c1ccccc1Cl)Nc1ccccc1	?	?	.	0.45µM*	0.76µM*
O=C1C2C3C=CC(C2C(=O)N1CN1CCOCC1)C1C2C(=O)N(CN4CCOCC4)C(=O)C2C31 (stereo unspecified)	.	.	3%[9.22 µM]	.	.
O=c1oc2ccccc2cc1-c1nc(-c2cccc(Cl)c2)cs1	.	.	.	.	3%
COc1cc(OC)cc(C(=O)N=c2sc3ccccc3n2C)c1	?	?	10µM*	2.5µM*	?
NC(=O)c1c(NC(=O)c2ccc(N3C(=O)CCC3=O)cc2)sc2c1CCCC2	8%	1%	.	-3%	11µM*
c1cncc(CNc2cccc(-c3nc4ccccc4[nH]3)c2)c1	?	2.8µM*	0.89µM*	2.5µM*	7.6µM*
Cc1sc2ncnc(Nc3ccc(O)cc3)c2c1C	7%	0%	.	2%	-11%
O=C(NCCc1ccc(Cl)cc1)Nc1cccc(Cl)c1	-11%	0%	-22%	-1%	?
NC(=O)c1ccsc1NC(=O)COC(=O)c1cc(Cl)ccc1O	0%	-3%	.	-3%	4.3µM*
Cc1ccc(-c2cc(-c3ccc(C)cc3O)[nH]n2)cc1	?	0.71µM*	.	0.89µM*	2.4µM*
Cc1cccn2c(=O)c(C(=O)NCCc3ccccc3)c(O)nc12	.	.	5%	.	?
Cn1ccnc1Sc1ccc(/C=N/NC(=O)c2ccccc2O)cc1[N+](=O)[O-]	7%	3%	-7%	1%	5.4µM*
Cc1ccc(NC(=O)c2c3c(nc4ccccc24)C(=O)N(C2CCCCC2)C3)cc1F	.	.	.	.	-2%
Cc1cccc(NC(=O)c2cnn3ccccc23)c1C	15%	?	.	?	?
O=C(OCC(=O)N1CCOCC1)c1ccccc1OCc1ccccc1	1%	-1%	.	-4%	24µM*
Cc1nn2c(=O)cc(COC(=O)c3ccc(NC(=O)c4cccc(Br)c4)cc3)nc2s1	.	.	.	.	-3%
O=C(Nc1cccc(C(=O)O)c1)Nc1ccc2c(c1)OCO2	-21%	?	.	?	0.11µM*
COc1cccc(CS(=O)(=O)c2nnnn2CC(C)C)c1	.	.	4%	.	.
O=C1C2C(C(=O)N1/N=C/c1cccc([N+](=O)[O-])c1)C1C=CC2C12CC2 (stereo unspecified)	?	?	16%	?	7.6µM*
O=C(Nc1ccncc1)Nc1cccc(Cl)c1Cl	-2%	1%	.	-2%	?
CCc1ccc(-c2ccc(SCC(=O)NCC3CCCO3)nn2)cc1 (stereo unspecified)	9%	?	14µM*	?	3.4µM*
O=C(Nc1ccccc1C(=O)O)c1ccc(NC(=O)C2CCCCC2)cc1	-14%	3%	.	13%	9.5µM*
CCOc1ccc2nc(NC(=O)CSc3cn[nH]n3)sc2c1	4.6µM*	2.8µM*	.	4.5µM*	2.7µM*
COc1ccc(CCN2C(=NC(=O)CCC(=O)O)SC3CS(=O)(=O)CC32)cc1OC (stereo unspecified)	-3%	-1%	11%	7%	27µM*
SMILES	ELG1 genotox	NPC1 prom act	SMN2 splice up	Rab9 promoter act	FLuc modulator
CN(C)c1ncc2nc(-c3cc(F)cc(F)c3)c(=O)n(Cc3cccs3)c2n1	.	.	-12%	.	.
CCOc1ccc2nc(NC(=O)C3CSC4(C)CCC(=O)N34)sc2c1 (stereo unspecified)	1%	1%	.	20%	21µM*
COCCCNC(=O)C1CCCN(S(=O)(=O)c2ccc3c(c2)oc(=O)n3C)C1 (stereo unspecified)	.	.	10%	.	2%
CC(C)=CC(=O)NCCc1ccccc1	.	.	13µM*	.	13µM*
c1ccc2nc(-c3ccncc3)ccc2c1	?	?	20%	?	?
Cc1ccc(-c2ccc(SCC(=O)Nc3ccc4c(c3)OCCO4)nn2)cc1	11%	18%	23%	16%	1.9µM*
